Results reported in PubChem BioAssay (EPA / NIEHS).
Calls of active or inactive are those of the source. How the source made its calls: active means hit-call score of the fitted dose curve at least 0.9, where 1 is the maximum; inactive means score below 0.9.

Key:
[1] = read-out: Tissue plasminogen activator (tPA), PLAT (gene 5327); experiment: BSK_BE3C_tPA: BioMAP Diversity Plus: BE3C Assay for Tissue plasminogen activator (tPA) Biomarker Activity (AID 2283041); conditions: primary human bronchial epithelial cells; actives raise or lower the signal
Method in brief: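 ELISA read-out of tPA on human primary bronchial epithelial cells, 24 h post-dosing; bidirectional fit vs DMSO negative control/baseline.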

[2] = read-out: Interleukin-8 (IL8), CXCL8 (gene 3576); experiment: BSK_CASM3C_IL8: BioMAP Diversity Plus: CASM3C Assay for Interleukin-8 (IL8) Biomarker Activity (AID 2283042); conditions: primary human coronary artery smooth muscle cells; actives raise or lower the signal;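 further: IL-8 protein level quantified by ELISA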
[3] = read-out: Human Leukocyte Antigen - DR isotype (HLADR), HLA-DRA (gene 3122); experiment: BSK_CASM3C_HLADR: BioMAP Diversity Plus: CASM3C Assay for Human Leukocyte Antigen - DR isotype (HLADR) Biomarker Activity (AID 2283043); conditions: primary human coronary artery smooth muscle cells; actives raise or lower the signal;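 further: cell-surface HLA-DR protein level quantified by ELISA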
[4] = read-out: Macrophage colony-stimulating factor (MCSF), CSF1 (gene 1435); experiment: BSK_CASM3C_MCSF: BioMAP Diversity Plus: CASM3C Assay for Macrophage colony-stimulating factor (MCSF) Biomarker Activity (AID 2283044); conditions: primary human coronary artery smooth muscle cells; actives raise or lower the signal;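 further: M-CSF protein amount quantified by ELISA after 24 h exposure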
[5] = read-out: Low-density lipoprotein receptor (LDLR), LDLR (gene 3949); experiment: BSK_CASM3C_LDLR: BioMAP Diversity Plus: CASM3C Assay for Low-density lipoprotein receptor (LDLR) Biomarker Activity (AID 2283045); conditions: primary human coronary artery smooth muscle cells; actives raise or lower the signal;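 further: LDLR protein level on the cell surface quantified by ELISA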
[6] = read-out: Monocyte Chemoattractant Protein-1 (MCP1), CCL2 (gene 6347); experiment: BSK_CASM3C_MCP1: BioMAP Diversity Plus: CASM3C Assay for Monocyte Chemoattractant Protein-1 (MCP1) Biomarker Activity (AID 2283046); conditions: primary human coronary artery smooth muscle cells; actives raise or lower the signal;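 further: MCP-1 level quantified by ELISA 24 h after dosing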
[7] = BSK_CASM3C_Proliferation: Cell Proliferation Assessment in the BioMAP Diversity Plus: CASM3C Assay (AID 2283047); conditions: primary human coronary artery smooth muscle cells;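 further: sulforhodamine B total protein stain as relative cell number at 560 nm; sub-confluent cells exposed 48 h before staining; fitted both ways against DMSO so gain or loss of cell number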
[8] = read-out: Monokine induced gamma interferon (MIG), CXCL9 (gene 4283); experiment: BSK_CASM3C_MIG: BioMAP Diversity Plus: CASM3C Assay for Monokine induced gamma interferon (MIG) Biomarker Activity (AID 2283048); conditions: primary human coronary artery smooth muscle cells; actives raise or lower the signal;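 further: MIG protein level measured by ELISA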
[9] = read-out: serum amyloid A (SAA), SAA1 (gene 6288); experiment: BSK_CASM3C_SAA: BioMAP Diversity Plus: CASM3C Assay for serum amyloid A (SAA) Biomarker Activity (AID 2283049); conditions: primary human coronary artery smooth muscle cells; actives raise or lower the signal;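 further: SAA protein level quantified by ELISA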
[10] = BSK_CASM3C_SRB: Viability Assessment in the BioMAP Diversity Plus: CASM3C Assay (AID 2283050); conditions: primary human coronary artery smooth muscle cells;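 further: total protein by SRB staining as cytotoxicity measure in parallel cultures; cells exposed to compound for 24 h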

Measured: AC50

COc1ccc(-c2ccccc2)cc1NNC(=O)OC(C)C
inactive: all assays above

CC(C)N1C(=O)N(c2ccccc2)CSC1=NC(C)(C)C
active: [7] 30 µM
inactive: all other assays above

CS(=O)(=O)c1ccc(C(=O)C2C(=O)CCCC2=O)c([N+](=O)[O-])c1
inactive: all assays above

C=C(C)CN(CC)c1c([N+](=O)[O-])cc(C(F)(F)F)cc1[N+](=O)[O-]
inactive: all assays above

COP(=S)(OC)SCn1nnc2ccccc2c1=O
inactive: all assays above

COc1cc(Cl)c(OC)cc1Cl
inactive: all assays above

O=c1n(Cl)c(=O)n(Cl)c(=O)n1Cl
inactive: all assays above

O=P(O)(O)CCCl
inactive: all assays above

CCCCC(C#N)(Cn1cncn1)c1ccc(Cl)cc1 (centres undefined)
inactive: all assays above

CCOc1nc(F)cc2nc(S(=O)(=O)Nc3c(Cl)cccc3Cl)nn12
inactive: all assays above

CCOC(=O)C(C)OC(=O)c1cc(Oc2ccc(C(F)(F)F)cc2Cl)ccc1[N+](=O)[O-] (centres undefined)
active: [4] 0.989 µM | [6] 8.51 µM
inactive: all other assays above

CCOc1cc(C(C)(C)C)ccc1C1COC(c2c(F)cccc2F)=N1 (centres undefined)
active: [1] 22.1 µM | [6] 32.5 µM | [7] 33 µM | [10] 25 µM
inactive: all other assays above

Nc1cnn(-c2ccccc2)c(=O)c1Cl
inactive: all assays above

CNC(=O)N(C)c1nnc(C(C)(C)C)s1
inactive: all assays above

N#Cc1c(Cl)cccc1Cl
inactive: all assays above

CC1(C)CCC(=Cc2ccc(Cl)cc2)C1(O)Cn1cncn1 (centres undefined)
inactive: all assays above

N#Cc1c[nH]cc1-c1cccc2c1OC(F)(F)O2
active: [7] 20 µM
inactive: all other assays above

CCOP(=O)(OCC)Oc1nc(Cl)c(Cl)cc1Cl
inactive: all assays above

CC(C)Nc1nc(Cl)nc(NC(C)C)n1
inactive: all assays above

COc1cc(OC)nc(NC(=O)NS(=O)(=O)c2ncccc2OCC(F)(F)F)n1
inactive: all assays above

CC(C)Oc1cccc(NC(=O)c2ccccc2C(F)(F)F)c1
inactive: all assays above

CSC(=O)c1c(C(F)F)nc(C(F)(F)F)c(C(=O)SC)c1CC(C)C
inactive: all assays above

CCCC(=NOCC)C1=C(O)CC(CC(C)SCC)CC1=O (centres undefined)
inactive: all assays above

CN=C=S
inactive: all assays above

CC(C)(C)C(=O)C(Oc1ccc(Cl)cc1)n1cncn1 (centres undefined)
inactive: all assays above

Cc1c(COC(=O)[C@@H]2[C@H](/C=C(\Cl)C(F)(F)F)C2(C)C)cccc1-c1ccccc1
inactive: all assays above

Cn1c(-c2ccccc2)cc(-c2ccccc2)[n+]1C
inactive: all assays above

Clc1cccc(C(Cl)(Cl)Cl)n1
inactive: all assays above

COCC(C)N(C(=O)CCl)c1c(C)csc1C (centres undefined)
inactive: all assays above

COP(=S)(OC)Oc1ccc([N+](=O)[O-])c(C)c1
inactive: all assays above

COC(=O)c1c(C(F)F)nc(C(F)(F)F)c(C2=NCCS2)c1CC(C)C
inactive: all assays above

CC1(C)C(C(=O)OC(C#N)c2cccc(Oc3ccccc3)c2)C1(C)C (centres undefined)
active: [7] 13.2 µM
inactive: all other assays above

COC(=O)NS(=O)(=O)c1ccc(N)cc1
inactive: all assays above

O=C(Nc1ccccc1-c1ccc(Cl)cc1)c1cccnc1Cl
inactive: all assays above

O=C(O)c1c(Cl)ccc2cc(Cl)cnc12
inactive: all assays above

CCC(C)n1c(=O)[nH]c(C)c(Br)c1=O (centres undefined)
inactive: all assays above

COC(=O)NC(=S)Nc1ccccc1NC(=S)NC(=O)OC
inactive: all assays above

CCNP(=S)(OC)O/C(C)=C/C(=O)OC(C)C (centres undefined)
inactive: all assays above

CCOc1nc(C(Cl)(Cl)Cl)ns1
inactive: all assays above

CCN(CC)c1nc(C)cc(OP(=S)(OC)OC)n1
active: [3] 11.8 µM
inactive: all other assays above

CC(C)NC(=O)N1CC(=O)N(c2cc(Cl)cc(Cl)c2)C1=O
inactive: all assays above

CCNC(=O)NC(=O)C(C#N)=NOC
active: [6] 1.98 µM
inactive: all other assays above

Cc1cnc(C2=NC(C)(C(C)C)C(=O)N2)c(C(=O)O)c1 (centres undefined)
inactive: all assays above

CC(C)C1(C)N=C(c2ncccc2C(=O)O)NC1=O (centres undefined)
inactive: all assays above

CCCCOCN(C(=O)CCl)c1c(CC)cccc1CC
active: [1] 36.9 µM | [2] 5.08 µM | [3] 26.1 µM | [4] 28.8 µM | [6] 33.2 µM | [7] 27.4 µM | [10] 31.4 µM
inactive: [5] | [8] | [9]

CO/N=C(/C1=NOCCO1)c1ccccc1Oc1ncnc(Oc2ccccc2Cl)c1F
active: [5] 13.5 µM | [7] 12.9 µM
inactive: all other assays above

CC(C)N1C(=O)c2ccccc2NS1(=O)=O
not listed: [6]
inactive: all other assays above

Cc1nc(N(C)C)nc(OC(=O)N(C)C)c1C
inactive: all assays above

Cc1cc(C)nc(Nc2ccccc2)n1
inactive: all assays above

CC1(C)CON(Cc2ccccc2Cl)C1=O
inactive: all assays above

O=C1C2CC=CCC2C(=O)N1SC(Cl)(Cl)Cl (centres undefined)
active: [1] 11.4 µM | [2] 31.7 µM | [3] 13.4 µM | [4] 28.9 µM | [6] 31.7 µM | [7] 7.03 µM | [8] 34.9 µM | [9] 35 µM | [10] 29.5 µM
inactive: [5]

CNC(=O)Oc1cccc2ccccc12
active: [7] 26.2 µM
inactive: all other assays above

CN/C(=N\[N+](=O)[O-])NCc1cnc(Cl)s1
inactive: all assays above

CCN(CC)C(=O)C(C)Oc1cccc2ccccc12 (centres undefined)
active: [7] 0.531 µM
inactive: all other assays above

CCSC(=O)N1CCCCCC1
inactive: all assays above

Nc1c(Cl)c(F)nc(OCC(=O)O)c1Cl
inactive: all assays above

OC(c1ccc(Cl)cc1)(c1ccc(Cl)cc1)C(Cl)(Cl)Cl
inactive: [3] | [5]
active: [1] 13.1 µM | [2] 33.4 µM | [4] 36.2 µM | [6] 35.2 µM | [7] 30.4 µM | [8] 31.3 µM | [9] 32.2 µM | [10] 35.2 µM

COCc1cnc(C2=NC(C)(C(C)C)C(=O)N2)c(C(=O)O)c1 (centres undefined)
inactive: all assays above

CCOP(=S)(OCC)Oc1nc(Cl)n(C(C)C)n1
inactive: all assays above

COC(=O)N(C(=O)N1CO[C@@]2(C(=O)OC)Cc3cc(Cl)ccc3C2=N1)c1ccc(OC(F)(F)F)cc1
active: [7] 12.4 µM
inactive: all other assays above

Nc1c(Cl)c(Cl)nc(C(=O)O)c1Cl
inactive: all assays above

CS(=O)(=O)c1cc(C(F)(F)F)ccc1C(=O)c1cnoc1C1CC1
inactive: all assays above

CCCN(CC)CC1COC2(CCC(C(C)(C)C)CC2)O1 (centres undefined)
active: [7] 7.08 µM
inactive: all other assays above

COCC(=O)N(c1c(C)cccc1C)C(C)C(=O)OC (centres undefined)
inactive: all assays above

Clc1nc(Cl)nc(Nc2ccccc2Cl)n1
inactive: all assays above

C=CCOC(=O)C(C)(C)OC(=O)c1cc(-n2c(=O)cc(C(F)(F)F)n(C)c2=O)ccc1Cl
active: [6] 12.9 µM | [9] 0.859 µM
inactive: all other assays above

CC(C)=CC1C(C(=O)OCc2coc(Cc3ccccc3)c2)C1(C)C (centres undefined)
active: [7] 24.6 µM
inactive: all other assays above

N#CN=C1SCCN1Cc1ccc(Cl)nc1
inactive: all assays above

CCCCC(O)(Cn1cncn1)c1ccc(Cl)cc1Cl (centres undefined)
inactive: all assays above

COP(=O)(OC)O/C(C)=C/C(=O)N(C)C
inactive: all assays above

CC1(C)C(C=C(Cl)Cl)C1C(=O)OC(C#N)c1cccc(Oc2ccccc2)c1 (centres undefined)
inactive: all assays above

Cc1ccc(N=CN(C)C=Nc2ccc(C)cc2C)c(C)c1
active: [4] 29.6 µM | [7] 30.4 µM | [9] 28.7 µM | [10] 28.5 µM
inactive: all other assays above
